The results in this text go back to publication PMC7862700, “An all-to-all approach to the identification of sequence-specific readers for epigenetic DNA modifications on cytosine”.

Experiment in all cases: DAPPL (digital affinity profiling via proximity ligation, sequencing); 10 mM Tris-HCl pH 7.5, 50 mM NaCl, 1 mM DTT, 4% glycerol, room temperature, 30 min; GST-TFs on glutathione beads, 16-mer random dsDNA library, 0.1% formaldehyde crosslink after washing; high values mean tight binding
In one assay the target is T1, FLI1 (Homo sapiens, UniProt Q01543 1-452).
T1 sequence: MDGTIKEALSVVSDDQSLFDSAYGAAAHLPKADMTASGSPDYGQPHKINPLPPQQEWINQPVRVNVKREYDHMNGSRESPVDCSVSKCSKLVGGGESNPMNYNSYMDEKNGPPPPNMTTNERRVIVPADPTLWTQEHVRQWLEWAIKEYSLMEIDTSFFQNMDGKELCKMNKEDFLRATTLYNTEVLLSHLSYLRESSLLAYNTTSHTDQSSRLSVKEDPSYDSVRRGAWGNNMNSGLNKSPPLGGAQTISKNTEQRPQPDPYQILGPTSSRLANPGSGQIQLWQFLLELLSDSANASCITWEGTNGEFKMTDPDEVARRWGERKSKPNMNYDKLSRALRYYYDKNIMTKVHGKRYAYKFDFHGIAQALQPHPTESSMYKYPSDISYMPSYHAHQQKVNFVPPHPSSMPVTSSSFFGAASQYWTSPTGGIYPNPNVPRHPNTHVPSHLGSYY
Conditions: protein: recombinant; tags: N-terminal GST; dsDNA, one strand shown. A digest of the protocol:
(§1)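 The binding signal reported is, for every hexamer, its read frequency for a factor over its read frequency for the tag-only sample. Reads came from pools of yeast-expressed, GST-fused human transcription factors on glutathione beads, barcoded with DNA and mixed with that sample, which were incubated with 200 nmole of a random double-stranded 16-mer DNA library in Tris/NaCl/DTT/glycerol buffer at room temperature for 30 min. After washing, the pools were crosslinked with 0.1% formaldehyde, proximity-ligated with BsaI/T4 ligase for 1 h at 37 °C, PCR-amplified and sequenced on an Illumina NextSeq500.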

The target in a further assay is T2, ELK1 (Homo sapiens, UniProt P19419 1-428).
T2 sequence: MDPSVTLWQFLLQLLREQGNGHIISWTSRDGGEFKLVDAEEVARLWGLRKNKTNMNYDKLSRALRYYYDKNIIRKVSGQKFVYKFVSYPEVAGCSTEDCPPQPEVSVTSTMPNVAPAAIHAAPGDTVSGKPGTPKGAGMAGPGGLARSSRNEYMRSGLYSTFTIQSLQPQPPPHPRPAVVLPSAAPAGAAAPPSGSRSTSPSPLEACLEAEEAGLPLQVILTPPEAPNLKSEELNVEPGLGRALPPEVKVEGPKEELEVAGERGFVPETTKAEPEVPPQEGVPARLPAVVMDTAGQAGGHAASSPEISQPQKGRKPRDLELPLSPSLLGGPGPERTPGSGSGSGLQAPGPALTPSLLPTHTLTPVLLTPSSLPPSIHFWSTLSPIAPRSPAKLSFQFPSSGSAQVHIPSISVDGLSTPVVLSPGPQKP
The note with it: protein: recombinant; tags: N-terminal GST; dsDNA, one strand shown. A digest of the protocol: as §1

Another assay concerns the target T3, GABPA (Homo sapiens, UniProt Q06546 1-454).
T3 sequence: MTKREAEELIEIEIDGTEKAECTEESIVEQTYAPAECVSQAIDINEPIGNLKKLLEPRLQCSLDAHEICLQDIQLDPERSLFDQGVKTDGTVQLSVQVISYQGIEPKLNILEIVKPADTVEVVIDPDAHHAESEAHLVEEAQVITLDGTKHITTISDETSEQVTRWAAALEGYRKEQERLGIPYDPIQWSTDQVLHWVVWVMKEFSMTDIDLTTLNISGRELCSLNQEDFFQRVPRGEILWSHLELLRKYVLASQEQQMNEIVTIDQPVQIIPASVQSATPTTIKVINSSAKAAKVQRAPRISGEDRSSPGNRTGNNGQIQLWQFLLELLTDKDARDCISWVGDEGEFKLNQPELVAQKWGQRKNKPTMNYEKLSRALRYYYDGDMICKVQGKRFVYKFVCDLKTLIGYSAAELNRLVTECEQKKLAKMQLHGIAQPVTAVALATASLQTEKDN
Conditions: protein: recombinant; tags: N-terminal GST; dsDNA, one strand shown. A digest of the protocol: as §1

The target in a further assay is T4, ERG (Homo sapiens, UniProt P11308 1-479).
T4 sequence: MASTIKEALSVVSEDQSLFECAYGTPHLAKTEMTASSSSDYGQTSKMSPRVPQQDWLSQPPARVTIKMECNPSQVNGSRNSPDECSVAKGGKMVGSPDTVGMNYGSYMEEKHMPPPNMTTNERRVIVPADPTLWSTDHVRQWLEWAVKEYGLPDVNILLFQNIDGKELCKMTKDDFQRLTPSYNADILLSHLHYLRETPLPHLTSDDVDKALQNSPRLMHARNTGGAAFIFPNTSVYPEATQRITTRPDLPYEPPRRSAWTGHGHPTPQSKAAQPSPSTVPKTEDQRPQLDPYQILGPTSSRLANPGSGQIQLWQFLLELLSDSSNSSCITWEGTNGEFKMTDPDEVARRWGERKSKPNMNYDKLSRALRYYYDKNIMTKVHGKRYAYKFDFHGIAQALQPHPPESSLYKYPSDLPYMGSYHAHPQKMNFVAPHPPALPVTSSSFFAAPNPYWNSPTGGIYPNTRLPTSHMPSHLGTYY
Conditions: protein: recombinant; tags: N-terminal GST; dsDNA, one strand shown. In outline:
as §1

For another assay, the target named is ELF1 (Homo sapiens, UniProt P32519 1-619). The note with it: protein: recombinant; tags: N-terminal GST; dsDNA, one strand shown. In outline:
as §1

A further assay deals with T5, EHF (Homo sapiens, UniProt Q9NZC4 1-300).
T5 sequence: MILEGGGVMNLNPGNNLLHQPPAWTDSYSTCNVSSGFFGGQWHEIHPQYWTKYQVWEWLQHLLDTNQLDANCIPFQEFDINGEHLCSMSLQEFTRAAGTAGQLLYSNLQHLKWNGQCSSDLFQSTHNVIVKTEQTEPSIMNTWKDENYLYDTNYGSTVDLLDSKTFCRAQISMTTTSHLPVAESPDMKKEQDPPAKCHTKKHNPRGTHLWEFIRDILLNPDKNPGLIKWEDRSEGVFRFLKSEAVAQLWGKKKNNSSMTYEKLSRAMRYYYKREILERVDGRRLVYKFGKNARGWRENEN
The note with it: protein: recombinant; tags: N-terminal GST; dsDNA, one strand shown. In outline: as §1

The target of another assay is SPI1 (Homo sapiens, UniProt P17947 1-270). Conditions: protein: recombinant; tags: N-terminal GST; dsDNA, one strand shown. A digest of the protocol:
as §1

Another assay has as its target SPIB (Homo sapiens, UniProt Q01892 1-262). Conditions: protein: recombinant; tags: N-terminal GST; dsDNA, one strand shown. In outline:
as §1

The next assay has as its target T6, FEV (Homo sapiens, UniProt Q99581 1-238).
T6 sequence: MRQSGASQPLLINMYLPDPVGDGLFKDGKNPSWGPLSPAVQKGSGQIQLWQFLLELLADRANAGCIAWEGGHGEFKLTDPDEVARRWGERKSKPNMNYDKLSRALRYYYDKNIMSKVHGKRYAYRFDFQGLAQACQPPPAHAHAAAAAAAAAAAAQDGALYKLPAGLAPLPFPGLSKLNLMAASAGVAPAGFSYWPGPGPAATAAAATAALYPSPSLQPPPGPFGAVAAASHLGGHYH
Conditions: protein: recombinant; tags: N-terminal GST; dsDNA, one strand shown. A digest of the protocol:
as §1

The next assay addresses ETV5 (Homo sapiens, UniProt P41161 1-510). Conditions: protein: recombinant; tags: N-terminal GST; dsDNA, one strand shown. A digest of the protocol:
as §1

For the next assay, the target named is HSF1 (Homo sapiens, UniProt Q00613 1-529). Conditions: protein: recombinant; tags: N-terminal GST; chain copies: 3; dsDNA, one strand shown. A digest of the protocol: as §1
Sequence of HSF1 (Q00613 whole entry): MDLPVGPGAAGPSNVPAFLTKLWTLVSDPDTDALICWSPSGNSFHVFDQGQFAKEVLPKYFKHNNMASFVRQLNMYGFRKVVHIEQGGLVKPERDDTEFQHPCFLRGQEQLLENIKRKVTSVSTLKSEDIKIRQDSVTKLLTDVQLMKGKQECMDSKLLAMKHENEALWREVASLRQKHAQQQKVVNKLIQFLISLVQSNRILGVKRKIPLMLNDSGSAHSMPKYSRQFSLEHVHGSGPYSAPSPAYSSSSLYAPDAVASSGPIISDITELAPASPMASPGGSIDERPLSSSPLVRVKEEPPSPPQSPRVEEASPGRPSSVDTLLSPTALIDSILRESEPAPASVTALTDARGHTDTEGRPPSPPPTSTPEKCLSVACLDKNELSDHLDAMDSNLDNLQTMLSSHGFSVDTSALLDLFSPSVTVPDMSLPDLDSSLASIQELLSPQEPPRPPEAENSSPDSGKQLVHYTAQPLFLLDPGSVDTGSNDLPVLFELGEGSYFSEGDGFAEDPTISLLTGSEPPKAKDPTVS
In another assay the target is T7, SPIC (Homo sapiens, UniProt Q8N5J4 1-248).
T7 sequence: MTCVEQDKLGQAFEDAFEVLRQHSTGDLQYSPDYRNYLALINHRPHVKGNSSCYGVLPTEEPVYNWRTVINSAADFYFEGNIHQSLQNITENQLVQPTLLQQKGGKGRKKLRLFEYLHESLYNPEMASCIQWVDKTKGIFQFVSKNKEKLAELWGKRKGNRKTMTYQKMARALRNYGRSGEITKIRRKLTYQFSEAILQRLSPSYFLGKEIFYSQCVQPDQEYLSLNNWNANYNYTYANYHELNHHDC
The note with it: protein: recombinant; tags: N-terminal GST; dsDNA, one strand shown. A digest of the protocol:
as §1

Another assay has as its target ELF4 (Homo sapiens, UniProt Q99607 1-663). The note with it: protein: recombinant; tags: N-terminal GST; dsDNA, one strand shown. A digest of the protocol: as §1
Another assay deals with T8, ELK4 (Homo sapiens, UniProt P28324-2 1-405).
T8 sequence: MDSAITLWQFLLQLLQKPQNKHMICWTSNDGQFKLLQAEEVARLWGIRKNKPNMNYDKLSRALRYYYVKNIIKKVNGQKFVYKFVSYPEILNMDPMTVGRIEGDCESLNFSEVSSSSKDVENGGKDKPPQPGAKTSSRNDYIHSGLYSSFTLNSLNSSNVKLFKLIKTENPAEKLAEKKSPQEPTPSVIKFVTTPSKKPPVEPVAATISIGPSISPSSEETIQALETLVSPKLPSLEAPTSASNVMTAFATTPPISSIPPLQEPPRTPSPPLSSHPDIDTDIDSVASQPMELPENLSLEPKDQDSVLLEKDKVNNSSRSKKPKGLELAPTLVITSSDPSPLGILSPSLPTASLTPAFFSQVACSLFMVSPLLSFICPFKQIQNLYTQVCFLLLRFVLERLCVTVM
Conditions: protein: recombinant; tags: N-terminal GST; dsDNA, one strand shown. A digest of the protocol:
as §1

The target of the next assay is T9, ETV2 (Homo sapiens, UniProt O00321 1-342).
T9 sequence: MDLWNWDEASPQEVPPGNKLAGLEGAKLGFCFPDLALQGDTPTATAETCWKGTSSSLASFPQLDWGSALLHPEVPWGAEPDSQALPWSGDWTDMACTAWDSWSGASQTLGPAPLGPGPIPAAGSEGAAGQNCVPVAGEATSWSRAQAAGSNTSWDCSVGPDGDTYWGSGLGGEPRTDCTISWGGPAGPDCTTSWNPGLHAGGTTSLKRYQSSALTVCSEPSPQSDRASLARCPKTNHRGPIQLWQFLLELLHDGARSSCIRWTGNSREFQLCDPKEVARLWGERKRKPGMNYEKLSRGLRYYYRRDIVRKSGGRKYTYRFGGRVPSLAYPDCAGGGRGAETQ
The note with it: protein: recombinant; tags: N-terminal GST; dsDNA, one strand shown. In outline: as §1

For the next assay, the target named is T10, ELF3 (Homo sapiens, UniProt P78545 1-371).
T10 sequence: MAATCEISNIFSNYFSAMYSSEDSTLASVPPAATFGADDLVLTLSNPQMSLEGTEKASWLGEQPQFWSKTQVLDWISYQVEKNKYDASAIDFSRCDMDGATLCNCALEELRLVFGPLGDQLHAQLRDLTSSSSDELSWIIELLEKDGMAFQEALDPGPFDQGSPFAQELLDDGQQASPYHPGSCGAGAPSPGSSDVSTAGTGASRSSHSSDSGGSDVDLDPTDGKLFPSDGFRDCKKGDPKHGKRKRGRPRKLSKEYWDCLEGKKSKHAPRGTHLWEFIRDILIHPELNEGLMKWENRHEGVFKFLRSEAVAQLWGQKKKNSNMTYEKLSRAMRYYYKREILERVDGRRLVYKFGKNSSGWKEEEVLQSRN
Conditions: protein: recombinant; tags: N-terminal GST; dsDNA, one strand shown. A digest of the protocol:
as §1

For another assay, the target named is CRX (Homo sapiens, UniProt O43186 1-299). Conditions: protein: recombinant; tags: N-terminal GST; dsDNA, one strand shown. In outline:
as §1

The next assay concerns the target ETV1 (Homo sapiens, UniProt P50549 1-477). The note with it: protein: recombinant; tags: N-terminal GST; dsDNA, one strand shown. In outline: as §1

Sequence of SPIB (Q01892 whole entry): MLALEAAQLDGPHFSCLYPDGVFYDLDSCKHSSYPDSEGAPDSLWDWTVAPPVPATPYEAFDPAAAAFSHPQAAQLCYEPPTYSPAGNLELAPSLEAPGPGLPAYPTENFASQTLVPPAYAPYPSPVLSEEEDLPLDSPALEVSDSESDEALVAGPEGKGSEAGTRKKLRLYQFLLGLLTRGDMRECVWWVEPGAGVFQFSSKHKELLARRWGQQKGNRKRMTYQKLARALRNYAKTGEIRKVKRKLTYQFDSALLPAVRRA
Sequence of CRX (O43186 whole entry): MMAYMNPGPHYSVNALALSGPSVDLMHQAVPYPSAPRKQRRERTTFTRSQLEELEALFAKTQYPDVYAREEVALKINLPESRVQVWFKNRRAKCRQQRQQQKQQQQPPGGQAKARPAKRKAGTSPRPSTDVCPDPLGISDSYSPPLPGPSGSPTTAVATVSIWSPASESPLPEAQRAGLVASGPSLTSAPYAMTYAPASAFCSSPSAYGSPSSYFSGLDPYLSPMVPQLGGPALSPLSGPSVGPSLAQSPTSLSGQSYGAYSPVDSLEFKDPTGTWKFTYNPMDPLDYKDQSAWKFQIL
Sequence of ETV1 (P50549 whole entry): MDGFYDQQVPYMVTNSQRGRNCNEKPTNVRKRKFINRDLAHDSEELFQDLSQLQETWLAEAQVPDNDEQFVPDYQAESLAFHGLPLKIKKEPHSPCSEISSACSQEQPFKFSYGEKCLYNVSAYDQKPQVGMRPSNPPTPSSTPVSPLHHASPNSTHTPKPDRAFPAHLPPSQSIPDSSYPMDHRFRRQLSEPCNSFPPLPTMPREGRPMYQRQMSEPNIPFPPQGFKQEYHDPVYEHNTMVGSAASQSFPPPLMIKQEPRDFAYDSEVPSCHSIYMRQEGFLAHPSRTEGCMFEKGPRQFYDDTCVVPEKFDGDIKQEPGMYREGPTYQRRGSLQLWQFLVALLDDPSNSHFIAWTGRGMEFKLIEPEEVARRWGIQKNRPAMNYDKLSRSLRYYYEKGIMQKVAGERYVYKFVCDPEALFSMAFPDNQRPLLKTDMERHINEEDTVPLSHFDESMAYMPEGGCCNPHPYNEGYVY
Sequence of ELF1 (P32519 whole entry): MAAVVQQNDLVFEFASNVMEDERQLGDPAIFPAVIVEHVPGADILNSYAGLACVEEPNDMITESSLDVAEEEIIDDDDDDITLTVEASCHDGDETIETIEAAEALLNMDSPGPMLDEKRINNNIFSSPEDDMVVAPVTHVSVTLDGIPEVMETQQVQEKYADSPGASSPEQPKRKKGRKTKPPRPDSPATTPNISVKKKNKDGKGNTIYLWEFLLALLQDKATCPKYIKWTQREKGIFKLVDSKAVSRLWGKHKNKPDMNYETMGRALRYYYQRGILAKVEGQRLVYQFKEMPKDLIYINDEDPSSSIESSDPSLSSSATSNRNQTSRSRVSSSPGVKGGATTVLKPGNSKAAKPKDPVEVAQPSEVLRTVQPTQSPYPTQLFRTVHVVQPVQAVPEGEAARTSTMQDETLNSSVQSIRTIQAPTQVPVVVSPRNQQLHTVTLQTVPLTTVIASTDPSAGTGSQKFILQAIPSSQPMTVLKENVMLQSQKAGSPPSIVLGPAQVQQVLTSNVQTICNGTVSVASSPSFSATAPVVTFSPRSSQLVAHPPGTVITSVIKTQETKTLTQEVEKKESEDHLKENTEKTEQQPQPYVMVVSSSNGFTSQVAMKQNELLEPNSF
Sequence of ELF4 (Q99607 whole entry): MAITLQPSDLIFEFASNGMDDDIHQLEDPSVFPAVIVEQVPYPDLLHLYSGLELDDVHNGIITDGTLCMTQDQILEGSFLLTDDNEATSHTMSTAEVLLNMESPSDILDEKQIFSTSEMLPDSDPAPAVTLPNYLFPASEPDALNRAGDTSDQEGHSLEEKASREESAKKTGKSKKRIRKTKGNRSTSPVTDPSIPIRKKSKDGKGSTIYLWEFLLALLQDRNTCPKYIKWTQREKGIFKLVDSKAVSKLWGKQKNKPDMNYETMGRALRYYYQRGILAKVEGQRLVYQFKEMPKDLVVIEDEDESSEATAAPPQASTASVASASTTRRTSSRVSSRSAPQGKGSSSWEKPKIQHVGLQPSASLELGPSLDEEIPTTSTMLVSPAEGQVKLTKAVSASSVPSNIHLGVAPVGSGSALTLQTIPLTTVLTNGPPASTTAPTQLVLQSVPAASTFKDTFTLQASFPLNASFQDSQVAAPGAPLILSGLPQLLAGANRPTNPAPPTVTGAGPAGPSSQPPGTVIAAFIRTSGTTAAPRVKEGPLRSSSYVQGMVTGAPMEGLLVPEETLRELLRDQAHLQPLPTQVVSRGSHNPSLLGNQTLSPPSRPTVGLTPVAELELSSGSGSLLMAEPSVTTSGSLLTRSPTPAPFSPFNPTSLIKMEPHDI
Sequence of ETV5 (P41161 whole entry): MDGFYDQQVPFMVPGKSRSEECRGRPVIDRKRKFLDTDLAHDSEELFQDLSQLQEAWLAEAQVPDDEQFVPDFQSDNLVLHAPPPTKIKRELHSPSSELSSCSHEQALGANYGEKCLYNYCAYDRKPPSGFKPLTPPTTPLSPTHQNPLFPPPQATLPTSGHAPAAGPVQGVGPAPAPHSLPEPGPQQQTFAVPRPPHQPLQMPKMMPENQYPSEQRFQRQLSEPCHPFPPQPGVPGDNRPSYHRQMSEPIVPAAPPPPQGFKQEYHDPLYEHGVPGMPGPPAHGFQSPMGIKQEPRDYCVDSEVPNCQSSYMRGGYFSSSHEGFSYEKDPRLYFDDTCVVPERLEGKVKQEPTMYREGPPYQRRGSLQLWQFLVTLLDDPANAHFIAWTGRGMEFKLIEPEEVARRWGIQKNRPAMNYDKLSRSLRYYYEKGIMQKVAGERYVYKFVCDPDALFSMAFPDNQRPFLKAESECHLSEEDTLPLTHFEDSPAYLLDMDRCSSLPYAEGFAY

With GCTGAA, the binding signal with FLI1 is 1.14 fold enrichment (6-mer frequency, TF over GST control); in the assay with ELK1 it was 1.09 fold enrichment (6-mer frequency, TF over GST control); with GABPA it was 1.14 fold enrichment (6-mer frequency, TF over GST control); with ERG, 1.03 fold enrichment (6-mer frequency, TF over GST control); with ELF1, 1.16 fold enrichment (6-mer frequency, TF over GST control); with EHF, 1.1 fold enrichment (6-mer frequency, TF over GST control). The binding signal with SPI1 is 1.06 fold enrichment (6-mer frequency, TF over GST control); with SPIB, 1.11 fold enrichment (6-mer frequency, TF over GST control); in the assay with FEV, 1.03 fold enrichment (6-mer frequency, TF over GST control); with ETV5, 1.16 fold enrichment (6-mer frequency, TF over GST control); with HSF1 it was 1.04 fold enrichment (6-mer frequency, TF over GST control); with SPIC, 1.31 fold enrichment (6-mer frequency, TF over GST control). Moreover, the binding signal was 1.1 fold enrichment (6-mer frequency, TF over GST control) in the assay with ELF4; 1.23 fold enrichment (6-mer frequency, TF over GST control) with ELK4; 1.21 fold enrichment (6-mer frequency, TF over GST control) with ETV2; 1.18 fold enrichment (6-mer frequency, TF over GST control) with ELF3; 1.05 fold enrichment (6-mer frequency, TF over GST control) in the assay with CRX; 1.05 fold enrichment (6-mer frequency, TF over GST control) in the assay with ETV1.
